Screening results: PubChem, Broad Institute
Pf Dd2 inh – P. falciparum Dd2 growth inhibition | SYBR Green, 72 h; active compounds read low | activity change, % at 10 µM | hit rate 2.3% among 94,000 | AID 1159554; in the data active means activity change below about -80%
C diff growth – C. difficile growth inhibition; Clostridium difficile clinical isolate growth, OD600, 24 h; active compounds read low; growth activity, negative = inhibition, % at 16 µg/mL (by protocol); hit rate 0.25% among 86,000;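 active means mean growth activity at or below -80% and every replicate also at or below -80%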;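 further: 0% = DMSO wells and -100% = levofloxacin 16 µg/mL wells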
Active calls of the source: *; ? = inconclusive; nt = not tested or not shown. Rows were chosen to be rich in hits. Some 2.4% of all compounds tested hit in one or more screens of this group.

SMILES | Pf Dd2 inh | C diff growth
C[C@H](CO)N1C[C@H](C)[C@@H](CN(C)Cc2ccc(-c3ccccc3)cc2)Oc2c(NC(=O)CCCCCC(=O)Nc3ccccc3N)cccc2C1=O | -86.7* | -16.7
COc1ccc2c3c(n(C)c2c1)[C@@H](CO)N(C(=O)Nc1ccc(F)cc1)CC31CN(S(=O)(=O)c2cccc(F)c2)C1 | 73.1 | nt
C[C@H](CO)N1C[C@H](C)[C@@H](CN(C)C(=O)Nc2cccc3ccccc23)Oc2c(NS(=O)(=O)c3ccc(Cl)cc3)cccc2C1=O | 47.9 | 5.9
C[C@H]1CN([C@@H](C)CO)C(=O)c2cc(C#Cc3cccc(F)c3)cnc2O[C@@H]1CN(C)C(=O)c1ccccc1F | ? | 7.4
CCCNC(=O)N1[C@H](C#N)[C@@H](c2ccc(C#Cc3cccc(F)c3)cc2)[C@@H]1CO | -54.4 | 1.1
CO[C@H]1CN(C)C(=O)c2cc(NS(C)(=O)=O)ccc2OC[C@H](C)NC[C@H]1C | 14.6 | 0.5
O=C(C1CC1)N1CC2(C1)[C@@H](c1ccccc1)[C@@H](CO)N2C(=O)c1cccnc1 | 17.1 | -4.3
Cc1ccc(S(=O)(=O)Nc2ccc3c(c2)C(=O)N([C@@H](C)CO)C[C@H](C)[C@H](CN(C)Cc2ccc(Oc4ccccc4)cc2)O3)cc1 | 13.2 | nt
C[C@@H]1CN([C@@H](C)CO)C(=O)c2cc(NC(=O)Nc3cccc4ccccc34)ccc2O[C@@H](C)CCCCO[C@H]1CN(C)CC1CCCCC1 | -72.3 | -14.1
CN1c2ccc(-c3ccccc3F)cc2[C@@H]2[C@@H](CCN2C(=O)CN2CCOCC2)[C@@H]1CO | 23.0 | -4.0
C[C@@H]1CN([C@@H](C)CO)C(=O)Cc2cc(NC(=O)CCCN(C)C)ccc2O[C@H]1CN(C)Cc1ccc(Oc2ccccc2)cc1 | -58.8 | 6.2
C[C@@H]1CCCCO[C@@H](CN(C)C(=O)Nc2ccc(C(F)(F)F)cc2)[C@H](C)CN([C@@H](C)CO)C(=O)c2cc(NC(=O)C3CCCCC3)ccc2O1 | -50.2 | 4.8
N#C[C@H]1[C@H](c2ccc(C#CC3CCCC3)cc2)[C@H](CO)N1C(=O)Nc1ccc(F)cc1 | -30.2 | -11.2
N#C[C@H]1[C@H](c2ccc(C#CC3CC3)cc2)[C@@H](CO)N1S(=O)(=O)c1ccccc1 | -57.8 | 3.6
C[C@H](CO)N1C[C@H](C)[C@@H](CN(C)Cc2ccc(-c3ccccc3)cc2)Oc2ccc(N(C)C)cc2C1=O | 3.4 | -13.8
C[C@H]1CN([C@@H](C)CO)C(=O)Cc2cc(NC(=O)Nc3ccccc3)ccc2O[C@H]1CN(C)Cc1ccc(Oc2ccccc2)cc1 | -5.8 | 8.5
CCCNC(=O)N1CC2(CN(Cc3ccncc3)C2)c2c(n(C)c3cc(OC)ccc23)[C@H]1CO | -17.5 | -7.4
Cc1ccc(-c2ccc(C3[C@@H]4CN(S(=O)(=O)c5cccc(C)c5)C[C@H]3N4)cc2)cc1 (some centres not stated) | -42.5 | -94.9*
C[C@@H]1CCCCO[C@H](CN(C)S(=O)(=O)c2ccc(Cl)cc2)[C@@H](C)CN([C@@H](C)CO)C(=O)c2cc(NC(=O)Nc3ccc4c(c3)OCO4)ccc2O1 | -82.8* | -0.5
O=C(Cc1ccccc1)N1CC(=O)N2[C@H](CO)[C@H](c3ccc(C#Cc4ccccc4)cc3)[C@@H]2C1 | 5.5 | 1.2
C[C@@H]1CCCCO[C@H](CN(C)C(=O)Nc2ccc(F)cc2)[C@H](C)CN([C@H](C)CO)C(=O)c2cc(NS(=O)(=O)c3ccccc3)ccc2O1 | -90.8* | 9.9
O=C(CCN1CCCCC1)N[C@H]1CC[C@@H](CCNS(=O)(=O)c2ccccc2)O[C@H]1CO | -2.6 | nt
O=C(CN1CCOCC1)NCC[C@H]1CC[C@@H](NC(=O)Nc2ccc(C(F)(F)F)cc2)[C@@H](CO)O1 | 9.3 | nt
CO[C@@H]1CN(C)C(=O)c2ccc(NC(=O)c3nc4ccccc4s3)cc2OC[C@H](C)N(Cc2cccnc2)C[C@@H]1C | -82.7* | -8.9
C[C@@H]1CN([C@H](C)CO)C(=O)c2cc(NC(=O)Nc3ccc4c(c3)OCO4)ccc2O[C@@H](C)CCCCO[C@@H]1CN(C)S(=O)(=O)c1ccc(F)cc1 | -83.7* | 5.2
COc1ccc(NC(=O)Nc2ccc3c(c2)[C@H]2C[C@H](CC(=O)N4CCCCC4)O[C@@H](CO)[C@H]2O3)cc1 | -2.8 | 2.1
CNC[C@H]1Oc2cc(C#Cc3ccc(OC)cc3)ccc2S(=O)(=O)N([C@H](C)CO)C[C@@H]1C | -85.7* | 1.8
O=C(c1ccc(F)cc1)N1C[C@@H]2N[C@H](C1)C2c1ccc(-c2ccccc2F)cc1 (some centres not stated) | -32.4 | 70.9
C[C@@H]1CN([C@@H](C)CO)C(=O)Cc2cc(NC(=O)Nc3ccccc3)ccc2O[C@H]1CN(C)Cc1ccc(-c2ccccc2)cc1 | -88.0* | 46.6
